{"source": "PubChem BioAssay (Tox21)", "note": "Inconclusive results are not listed. A number with no mark means an inactive call. Calls follow the shape of the dose curve; as a rule, active = well fitted cell-killing curve with a large enough effect in the repeat runs; inconclusive = weak or mixed curves, or effect the other way; inactive = flat fitted curve, though single readings scatter. % is scaled to controls: 0 for no effect and ±100 for the full control effect."}
{"test": "qHTS assay to identify small molecule antagonists of the androgen receptor (AR) signaling pathway using the MDA cell line - cell viability counter screen (AID 743041; also: nearly all actives have a fitted effect of over 45% in size)", "settings": "MDA-kb2 viability, CellTiter-Fluor, 16 h, cells co-treated with R1881 androgen agonist; series mostly up to 70.3 µM; viability change, negative = cytotoxic: at the top concentration", "text": "National Center for Advancing Translational Sciences [NCATS]\nNIH Chemical Genomics Center [NCGC]\nU.S. Environmental Protection Agency [EPA]\nNational Institutes of Environmental Health Sciences [NIEHS]\nNational Toxicology Program [NTP]\nU.S. Food and Drug Administration [FDA]\nAndrogen receptor (AR), a nuclear hormone receptor, plays a critical role in AR-dependent prostate cancer and other androgen related diseases. Endocrine disrupting chemicals (EDCs) and their interactions with steroid hormone receptors like AR may cause disruption of normal endocrine function as well as interfere with metabolic homeostasis, reproduction, developmental and behavioral functions. To identify the compounds that inhibit AR signaling, MDA-kb2 AR-luc cell line (from ATCC, deposited by Wilson et al.) was used to screen the Tox21 10K compound library. MDA-kb2 AR-luc cell line is human breast carcinoma cell line that was stably transfected with a luciferase reporter gene under control of the MMTV promoter containing response elements for both androgen receptor (AR) and glucocorticoid receptor (GR). The cytotoxicity of the Tox21 compound library against the MDA-kb2 AR-luc cell line was tested in parallel by measuring the cell viability using CellTiter-Fluor assay (Promega, Madison, WI) in the same wells.\nTox21 Assay Protocol Summary:\nMDA-kb2 AR-luc cells were dispensed at 3,000 cells/4 uL/well of culture medium into white wall/solid-bottom 1536-well plates using a Multidrop Combi (ThermoFisher Scientific, Waltham, MA) dispenser. After the assay plates were incubated at a 37C and 0% CO2 for 5 hr, 23 nL of compounds dissolved in DMSO, positive controls or DMSO only was transferred to the assay plate by a Pintool station (Kalypsys, San Diego, CA), followed by addition of 1 uL of agonist (R1881) in culture medium using a Bioraptr Flying Reagent Dispenser (FRD) workstation (Beckman Coulter, Indianapolis, IN, USA). The plates were incubated at a 37C and 0% CO2 for 16 h. After 15.5 h incubation, 1uL of CellTiter-Fluor reagent (Promega) was added using a Bioraptr FRD to each plate for measuring cytotoxicity. The fluorescence intensity was quantified on a ViewLux plate reader (PerkinElmer, Shelton, CT) following 30 min incubation at 37C and 0% CO2."}
{"molecule": "O=C(Nc1ccc2c(c1)Cc1ccccc1-2)C(F)(F)F", "viability change, negative = cytotoxic": "-3.17%"}
{"molecule": "COC(=O)/C=C/C(C)=C\\C=C\\C(C)=C\\C=C\\C=C(C)\\C=C\\C=C(C)\\C=C\\C(=O)O", "viability change, negative = cytotoxic": "-7.35%"}
{"molecule": "CCOCCn1c(N2CCCN(C)CC2)nc2ccccc21", "viability change, negative = cytotoxic": "3.95%"}
{"molecule": "CC(=O)Nc1ccn(C2COC(COC(=O)c3ccccc3)O2)c(=O)n1", "note": "(stereo not given)", "viability change, negative = cytotoxic": "6.77%"}
{"molecule": "Cc1c(N=C=O)cccc1N=C=O", "viability change, negative = cytotoxic": "7.53% [at 95 µM]"}
{"molecule": "CC/C=C/CCO", "viability change, negative = cytotoxic": "-3.26% [at 95 µM]"}
{"molecule": "COc1cccc([C@H](O)C2CCN(CCc3ccc(F)cc3)CC2)c1OC", "viability change, negative = cytotoxic": "-4.06%"}
{"molecule": "COc1ccc(/C=C/S(=O)(=O)NC(=O)c2ccc(C)cc2Cl)cc1", "viability change, negative = cytotoxic": "-2.35%"}
{"molecule": "OCCOc1cccc(OCCO)c1", "viability change, negative = cytotoxic": "8.57%"}
{"molecule": "FC1(F)C(F)(F)C(F)(F)C2(F)C(F)(C1(F)F)C(F)(F)C(F)(F)C1(F)C(F)(F)C(F)(F)C(F)(F)C(F)(F)C12F", "note": "(stereo not given)", "viability change, negative = cytotoxic": "4.28%"}
{"molecule": "CO[C@@H]1COCC[C@@H]1N[C@@H]1CC[C@@](C(=O)N2CCc3ncc(C(F)(F)F)cc3C2)(C(C)C)C1", "viability change, negative = cytotoxic": "8.82%"}
{"molecule": "CC(C(=O)O)c1ccc2c(c1)Cc1cccnc1O2", "note": "(stereo not given)", "viability change, negative = cytotoxic": "-11.7%"}
{"molecule": "O=C(O)CCc1nc2ccccc2[nH]1", "viability change, negative = cytotoxic": "1.45%"}
{"molecule": "CCCCOC(=O)C(C)Oc1ccc(Oc2ccc(C(F)(F)F)cn2)cc1", "note": "(stereo not given)", "viability change, negative = cytotoxic": "7.79%"}
{"molecule": "c1ccc(-c2ccc(-c3ccccc3)cc2)cc1", "viability change, negative = cytotoxic": "-6.11% [at 32.5 µM]"}
{"molecule": "O=[N+]([O-])c1ccccc1CCO", "viability change, negative = cytotoxic": "2.4% [at 95 µM]"}
{"molecule": "C=C[Si](OCC)(OCC)OCC", "viability change, negative = cytotoxic": "4.45%"}
{"molecule": "O=C(O)c1ccccc1-n1cc(C(=O)O)c(=O)c2cc(Nc3c(F)cc(F)cc3Cl)c(Cl)cc21", "viability change, negative = cytotoxic": "0.36%"}
{"molecule": "NC(=O)c1ccccc1C(N)=O", "viability change, negative = cytotoxic": "-2.89% [at 95 µM]"}
{"molecule": "NC(=O)c1cc[n+](CC2=C(C(=O)[O-])N3C(=O)[C@@H](NC(=O)Cc4cccs4)[C@H]3SC2)cc1", "viability change, negative = cytotoxic": "0.575% [at 32.5 µM]"}
{"molecule": "Clc1ccccc1-c1nc(-c2ccncc2)no1", "viability change, negative = cytotoxic": "9.4%"}
{"molecule": "O=C1OC(=O)C2CC=CCC12", "note": "(stereo not given)", "viability change, negative = cytotoxic": "3% [at 95 µM]"}
{"molecule": "COc1ccc(CN(CCN(C)C)c2ncccn2)cc1", "viability change, negative = cytotoxic": "29.2%"}
{"molecule": "CC(COc1ccccc1)NC(C)C(O)c1ccc(O)cc1", "note": "(stereo not given)", "viability change, negative = cytotoxic": "6.12% [at 32.5 µM]"}
{"molecule": "CCCCCCC/C=C/C=O", "viability change, negative = cytotoxic": "0.767%"}
{"molecule": "CCCOC(C)=O", "viability change, negative = cytotoxic": "4.69%"}
{"molecule": "CCCCCCCCCCCCN1CCOCC1", "viability change, negative = cytotoxic": "6.45%"}
{"molecule": "C[C@H](CN1CCCC1)C(=O)c1ccc(C(F)(F)F)cc1", "viability change, negative = cytotoxic": "3.6%"}
{"molecule": "O=C1c2ccccc2C(=O)C1c1ccc2ccccc2n1", "viability change, negative = cytotoxic": "-0.356%"}
{"molecule": "CC(C)NC(=O)c1ccccc1N", "viability change, negative = cytotoxic": "1.26%"}
{"molecule": "Cc1c(Nc2ncccc2C(=O)O)cccc1C(F)(F)F", "viability change, negative = cytotoxic": "1.67% [at 32.5 µM]"}
{"molecule": "CCCC1CCCC(=O)O1", "note": "(stereo not given)", "viability change, negative = cytotoxic": "-1.08%"}
{"molecule": "C1=COCCC1", "viability change, negative = cytotoxic": "10.1%"}
{"molecule": "CCCCCCCCS", "viability change, negative = cytotoxic": "16.7% [at 95 µM]"}
{"molecule": "CC(=O)OCC(=O)[C@@]1(O)CC[C@H]2[C@@H]3CCC4=CC(=O)C=C[C@]4(C)[C@@]3(F)[C@@H](O)C[C@@]21C", "viability change, negative = cytotoxic": "-2.68% [at 32.5 µM]"}
{"molecule": "CCCCCC1CCC(=O)O1", "note": "(stereo not given)", "viability change, negative = cytotoxic": "1.54%"}
{"molecule": "C/C(=C\\C(C)CC(C)CC(C)C)C1CC(=O)OC1=O", "note": "(stereo not given)", "viability change, negative = cytotoxic": "-3.56%"}
{"molecule": "CCCC(=O)OCc1ccccc1", "viability change, negative = cytotoxic": "-0.789%"}
{"molecule": "Cc1cc(SC2=C(O)C[C@@](CCc3ccc(N)cc3)(C(C)C)OC2=O)c(C(C)(C)C)cc1CO", "viability change, negative = cytotoxic": "-1.14%"}
{"molecule": "O=C(OCCCCCOC(=O)c1ccccc1)c1ccccc1", "viability change, negative = cytotoxic": "1.14%"}
